This passage reports outcome, Potency and max activation results from PubChem BioAssay (Tox21).

SMILES strings stand for the structures. Values without a mark were called inactive. Inconclusive results are not listed. Calls of active or inactive are those of the source. Calls follow the shape of the dose curve; as a rule, active = well fitted curve in the direction sought with a large enough effect in the repeat runs; inconclusive = weak or mixed curves; inactive = no such curve, though single readings can be large; an effect the other way counts as inactive or inconclusive.

Experiment [1] can be described thus: Caspase-3/7 induction in HepG2 cells by small molecules, qHTS assay (AID 1346978). Also: nearly all actives have a fitted effect of over 15% in size. Put shortly:
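Wild-type HepG2 cells, 2,000/well, settled 5 hr at 37 C and 5% CO2, then compound-treated for 17 hr; caspase-3/7 activity read by luminescent Caspase-Glo 3/7 after 30 min at room temperature.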
Background: Quantitative high-throughput screening tests each substance at several concentrations.

Experiment [2] can be described thus: Caspase-3/7 induction in CHO-K1 cells by small molecules, qHTS assay (AID 1346980). Also: nearly all actives have a fitted effect of over 15% in size. The gist of the method: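 Wild-type CHO-K1 cells exposed to compounds for 17hr at 37 C, 5% CO2. Caspase-3/7 activity then measured by Caspase-Glo 3/7 luminescence after 30min at room temperature.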
Experiment [3] in a line: Caspase-3/7 induction in HepG2 cells by small molecules, qHTS cell viability counter screen (AID 1346981). Also: series mostly up to about 92 µM; nearly all actives have a fitted effect of over 30% in size. The gist of the method:
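Fluorescence read-out of live-cell protease activity (CellTiter-Fluor) after 1 hr with reagent. This was measured in the same wells as the caspase-3/7 luminescence, on HepG2 cells exposed to DMSO-dissolved compounds for 16 hr at 37 C.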

The target of experiment [4] is Nuclear receptor subfamily 1 group I member 2 (Rattus norvegicus) (UniProt Q9R1A7). Nature of the experiment: Rat pregnane X receptor (rPXR) activation by small molecules, qHTS assay (AID 1346983). Also: nearly all actives have a fitted effect of over 20% in size. As to conditions: rPXR luciferase reporter cells, One-Glo luminescence, 24 h; max activation: active compounds read high. The gist of the method:
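Cell-based rPXR activation assay: rPXR cells, 2,000 per well, rested 5hr at 37 C, then exposed to compounds in DMSO for 24 hr at 37 C. Luciferase activity read by One-Glo luminescence after 30 min at room temperature.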

Experiment [5] has as its target Cytochrome P450 2D6 (Homo sapiens) (UniProt P10635). Nature of the experiment: Cytochrome P450 Family 2 Subfamily D Member 6 (CYP2D6) small molecule antagonists: luciferase reporter qHTS assay (AID 1671196). Also: nearly all actives have a fitted effect of over 50% in size. Also: potency is read from the fitted curve at half-maximal effect. The gist of the method: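 Luminogenic proluciferin substrate, CYP2D6 enzyme; 10 min RT preincubation with compound, NADPH regeneration system added, 1 h RT. Stop/detection reagent, 20 min RT, luminescence read (RLU). Signal proportional to CYP activity.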
(In a reporter assay the amount or activity of a reporter protein is the signal.)

Experiment [6] deals with Cytochrome P450 2C19 (Homo sapiens) (UniProt P33261). Nature of the experiment: Cytochrome P450 Family 2 Subfamily C Member 19 (CYP2C19) small molecule antagonists: luciferase reporter qHTS assay (AID 1671197). Also: nearly all actives have a fitted effect of over 65% in size. Also: potency is read from the fitted curve at half-maximal effect. Put shortly: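 First, compounds are pinned into enzyme-substrate mix and held 10 min at room temperature. Second, NADPH regeneration solution is added and plates incubate 1 h at 37C. Third, detection reagent is added and luminescence read after 20 min.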
Cytochrome P450 2C19 (Homo sapiens), sequence (P33261 whole entry, looked up): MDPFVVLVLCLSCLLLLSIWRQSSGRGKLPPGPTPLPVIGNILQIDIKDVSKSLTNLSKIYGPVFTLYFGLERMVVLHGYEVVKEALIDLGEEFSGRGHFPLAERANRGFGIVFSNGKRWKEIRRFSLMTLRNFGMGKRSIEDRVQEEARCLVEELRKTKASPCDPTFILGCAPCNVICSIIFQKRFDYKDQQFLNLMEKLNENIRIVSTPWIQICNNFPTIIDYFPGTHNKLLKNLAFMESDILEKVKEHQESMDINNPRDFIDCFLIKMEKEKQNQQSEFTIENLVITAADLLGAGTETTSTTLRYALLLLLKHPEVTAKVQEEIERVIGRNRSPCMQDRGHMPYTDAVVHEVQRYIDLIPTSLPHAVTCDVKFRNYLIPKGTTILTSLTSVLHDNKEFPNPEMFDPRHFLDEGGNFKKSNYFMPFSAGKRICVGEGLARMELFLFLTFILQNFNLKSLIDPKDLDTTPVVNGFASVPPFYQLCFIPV

The target in experiment [7] is Cytochrome P450 1A2 (Homo sapiens) (UniProt P05177). Nature of the experiment: Cytochrome P450 Family 1 Subfamily A Member 2 (CYP1A2) small molecule antagonists: luciferase reporter qHTS assay (AID 1671199). Also: nearly all actives have a fitted effect of over 50% in size. Also: potency is read from the fitted curve at half-maximal effect. Put shortly:
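Luminescence readout (relative luminescence units) after luciferin detection reagent, 20 min RT. Preceded by 1 h room-temperature CYP1A2 reaction with NADPH regeneration solution following 10 min compound preincubation with enzyme and proluciferin substrate. Furafylline positive control.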

The target in experiment [8] is Cytochrome P450 3A4 (Homo sapiens) (UniProt P08684). Nature of the experiment: Cytochrome P450 Family 3 Subfamily A Member 4 (CYP3A4) small molecule antagonists: luciferase reporter qHTS assay (AID 1671201). Also: series mostly up to about 120 µM; nearly all actives have a fitted effect of over 50% in size. The gist of the method: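 Proluciferin-to-luciferin conversion by CYP3A4, NADPH-regenerated, 1 h RT; luminescence read as RLU. Ketoconazole as control.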
Cytochrome P450 3A4 (Homo sapiens), sequence (P08684 whole entry, looked up): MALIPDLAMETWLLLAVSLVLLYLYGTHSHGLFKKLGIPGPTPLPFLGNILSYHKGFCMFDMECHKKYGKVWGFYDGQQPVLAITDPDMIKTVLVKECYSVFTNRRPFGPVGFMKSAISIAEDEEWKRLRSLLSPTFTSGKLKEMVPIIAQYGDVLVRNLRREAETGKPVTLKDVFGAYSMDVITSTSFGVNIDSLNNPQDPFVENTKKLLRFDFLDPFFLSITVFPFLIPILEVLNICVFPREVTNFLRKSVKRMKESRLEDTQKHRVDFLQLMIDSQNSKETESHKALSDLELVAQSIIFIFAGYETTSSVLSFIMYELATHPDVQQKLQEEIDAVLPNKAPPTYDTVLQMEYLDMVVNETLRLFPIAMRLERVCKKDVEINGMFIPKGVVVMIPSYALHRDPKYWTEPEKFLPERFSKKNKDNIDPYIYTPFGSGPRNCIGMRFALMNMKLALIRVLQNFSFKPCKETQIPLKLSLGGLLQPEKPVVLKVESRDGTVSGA
In experiment [9] the target is Cytochrome P450 2C9 (Homo sapiens) (UniProt P11712). Briefly: Cytochrome P450 Family 2 Subfamily C Member 9 (CYP2C9) small molecule antagonists: luciferase reporter qHTS assay (AID 1671198). Also: nearly all actives have a fitted effect of over 50% in size. Also: potency is read from the fitted curve at half-maximal effect. Put shortly:
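P450-Glo proluciferin substrate with CYP2C9 enzyme; 10 min RT preincubation, then NADPH regeneration 1 h at 37C; luciferin detection reagent 20 min RT, luminescence in relative luminescence units.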

The target in experiment [10] is Voltage-gated inwardly rectifying potassium channel KCNH2 (Homo sapiens) (UniProt Q12809). Briefly: Human Ether-a-go-go-Related Gene (hERG) channel small molecule antagonists: fluorescence cell-based qHTS assay (AID 1671200). The gist of the method: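 Kinetic two-minute fluorescence traces, sampled at 1 s, were collected following thallium stimulus of U2OS cells (1000 per well) that had been cultured overnight at 37 C and loaded with FluxOR II.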
Voltage-gated inwardly rectifying potassium channel KCNH2 (Homo sapiens), sequence (Q12809 whole entry, looked up): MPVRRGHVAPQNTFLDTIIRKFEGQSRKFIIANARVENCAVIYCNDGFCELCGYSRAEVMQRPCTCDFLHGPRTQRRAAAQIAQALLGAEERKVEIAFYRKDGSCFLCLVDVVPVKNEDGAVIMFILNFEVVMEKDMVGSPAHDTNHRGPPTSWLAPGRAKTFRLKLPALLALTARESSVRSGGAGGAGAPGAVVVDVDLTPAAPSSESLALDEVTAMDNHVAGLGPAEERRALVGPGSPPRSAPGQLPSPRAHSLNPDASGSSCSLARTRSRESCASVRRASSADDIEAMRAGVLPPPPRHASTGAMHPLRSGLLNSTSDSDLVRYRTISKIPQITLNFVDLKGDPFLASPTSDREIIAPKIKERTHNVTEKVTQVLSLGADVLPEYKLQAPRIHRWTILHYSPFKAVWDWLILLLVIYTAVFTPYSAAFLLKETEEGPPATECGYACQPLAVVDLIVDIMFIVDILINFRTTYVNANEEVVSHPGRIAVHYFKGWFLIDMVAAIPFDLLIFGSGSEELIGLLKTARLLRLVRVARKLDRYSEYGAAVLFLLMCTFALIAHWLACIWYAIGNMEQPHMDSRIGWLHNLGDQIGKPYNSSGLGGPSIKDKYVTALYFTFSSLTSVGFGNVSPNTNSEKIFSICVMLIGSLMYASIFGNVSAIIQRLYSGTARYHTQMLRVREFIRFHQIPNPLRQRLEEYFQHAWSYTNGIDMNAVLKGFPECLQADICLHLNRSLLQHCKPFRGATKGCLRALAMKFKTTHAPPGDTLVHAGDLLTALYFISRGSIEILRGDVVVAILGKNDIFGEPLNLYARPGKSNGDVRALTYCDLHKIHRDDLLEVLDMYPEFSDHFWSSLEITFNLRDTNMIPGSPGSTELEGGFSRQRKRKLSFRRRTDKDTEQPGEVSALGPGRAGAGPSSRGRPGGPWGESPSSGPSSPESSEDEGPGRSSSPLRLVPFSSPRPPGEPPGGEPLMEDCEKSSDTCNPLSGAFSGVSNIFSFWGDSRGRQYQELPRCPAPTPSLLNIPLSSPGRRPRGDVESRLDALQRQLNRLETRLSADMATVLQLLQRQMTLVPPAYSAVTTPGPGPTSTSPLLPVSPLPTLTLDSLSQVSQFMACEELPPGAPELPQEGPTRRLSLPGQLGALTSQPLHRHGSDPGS

Experiment [11] in a line: Caspase-3/7 induction in CHO-K1 cells by small molecules, qHTS cell viability counter screen (AID 1346979). Also: nearly all actives have a fitted effect of over 35% in size. The gist of the method: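 CellTiter-Fluor viability check, qHTS format: wild-type CHO-K1, 16hr compound treatment, 1hr reagent incubation, fluorescence read.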
Experiment [12] addresses Nuclear receptor subfamily 1 group I member 2 (Homo sapiens) (UniProt O75469). Nature of the experiment: Human pregnane X receptor (PXR) small molecule agonists, qHTS assay (AID 1346982). Also: nearly all actives have a fitted effect of over 35% in size. Put shortly: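 HepG2 PXR-Luc reporter line, 5% charcoal-stripped FBS; 5 hr pre-incubation, compound (DMSO) 24 hr at 37 C/5% CO2; ONE-Glo 30 min RT; luminescence read-out.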
Experiment [13] has the same target. Briefly: CYP3A4 induction through human pregnane X receptor (PXR) by small molecules, qHTS assay (AID 1346984). Also: nearly all actives have a fitted effect of over 40% in size. Put shortly: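 HepG2-derived DPX-2 line carrying PXR plus a CYP3A4-promoter luciferase reporter; cells plated 5 hr, compound-exposed 24 hr at 37C. CYP3A4 activity probed with 3uM (final) Luciferin-IPA for 3hr, then luciferase read after One-Glo.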
For experiment [14] the target is unchanged. Briefly: Human pregnane X receptor (PXR) activation by small molecules, qHTS assay (AID 1346985). Also: nearly all actives have a fitted effect of over 40% in size. Put shortly: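 DPX-2 cells (HepG2 co-transfected with a PXR response element and a CYP3A4-promoter luciferase construct) were seeded at 2,000 per well, rested 5 hr at 37C, then exposed to DMSO-dissolved compounds for 24 hr. Activation was read as luciferase luminescence.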
% is scaled to controls: 0 for no effect and ±100 for the full control effect.

Cytochrome P450 1A2 (Homo sapiens), sequence (P05177 whole entry, looked up): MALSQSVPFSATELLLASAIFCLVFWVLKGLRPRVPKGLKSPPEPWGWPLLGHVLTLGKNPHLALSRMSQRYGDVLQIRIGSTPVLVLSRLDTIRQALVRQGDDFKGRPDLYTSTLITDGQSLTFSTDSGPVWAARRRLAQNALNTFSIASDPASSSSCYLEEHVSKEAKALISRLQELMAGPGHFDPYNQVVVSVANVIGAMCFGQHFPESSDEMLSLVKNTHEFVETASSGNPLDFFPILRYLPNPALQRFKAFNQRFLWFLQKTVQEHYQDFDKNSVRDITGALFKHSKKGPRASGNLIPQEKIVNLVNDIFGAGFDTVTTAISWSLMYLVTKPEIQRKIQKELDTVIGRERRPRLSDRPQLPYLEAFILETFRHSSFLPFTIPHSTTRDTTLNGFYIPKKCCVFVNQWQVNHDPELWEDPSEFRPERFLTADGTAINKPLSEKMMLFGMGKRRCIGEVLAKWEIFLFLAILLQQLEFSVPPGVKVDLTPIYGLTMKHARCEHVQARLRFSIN
Nuclear receptor subfamily 1 group I member 2 (Homo sapiens), sequence (O75469 whole entry, looked up): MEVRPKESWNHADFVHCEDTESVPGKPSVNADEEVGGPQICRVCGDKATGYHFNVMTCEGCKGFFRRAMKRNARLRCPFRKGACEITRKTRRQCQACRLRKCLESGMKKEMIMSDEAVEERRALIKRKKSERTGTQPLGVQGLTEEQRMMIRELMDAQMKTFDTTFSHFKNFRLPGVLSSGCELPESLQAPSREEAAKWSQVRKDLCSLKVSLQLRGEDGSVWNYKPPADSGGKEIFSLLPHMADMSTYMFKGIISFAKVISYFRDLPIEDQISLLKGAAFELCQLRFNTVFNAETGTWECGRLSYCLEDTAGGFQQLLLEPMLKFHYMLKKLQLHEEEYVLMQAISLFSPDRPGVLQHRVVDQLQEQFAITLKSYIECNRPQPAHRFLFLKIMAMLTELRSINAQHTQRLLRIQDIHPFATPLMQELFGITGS
Nuclear receptor subfamily 1 group I member 2 (Rattus norvegicus), sequence (Q9R1A7 whole entry, looked up): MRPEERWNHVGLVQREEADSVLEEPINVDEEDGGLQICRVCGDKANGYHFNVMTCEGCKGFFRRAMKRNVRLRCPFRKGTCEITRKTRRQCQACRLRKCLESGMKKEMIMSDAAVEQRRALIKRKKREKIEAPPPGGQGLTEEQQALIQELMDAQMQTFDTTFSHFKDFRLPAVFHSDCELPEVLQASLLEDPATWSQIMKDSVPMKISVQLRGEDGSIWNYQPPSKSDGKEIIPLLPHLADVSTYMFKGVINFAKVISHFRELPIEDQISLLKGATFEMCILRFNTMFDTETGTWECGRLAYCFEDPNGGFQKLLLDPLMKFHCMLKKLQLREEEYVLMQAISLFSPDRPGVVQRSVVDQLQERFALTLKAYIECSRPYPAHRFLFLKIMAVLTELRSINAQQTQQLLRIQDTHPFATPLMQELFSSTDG
Cytochrome P450 2D6 (Homo sapiens), sequence (P10635 whole entry, looked up): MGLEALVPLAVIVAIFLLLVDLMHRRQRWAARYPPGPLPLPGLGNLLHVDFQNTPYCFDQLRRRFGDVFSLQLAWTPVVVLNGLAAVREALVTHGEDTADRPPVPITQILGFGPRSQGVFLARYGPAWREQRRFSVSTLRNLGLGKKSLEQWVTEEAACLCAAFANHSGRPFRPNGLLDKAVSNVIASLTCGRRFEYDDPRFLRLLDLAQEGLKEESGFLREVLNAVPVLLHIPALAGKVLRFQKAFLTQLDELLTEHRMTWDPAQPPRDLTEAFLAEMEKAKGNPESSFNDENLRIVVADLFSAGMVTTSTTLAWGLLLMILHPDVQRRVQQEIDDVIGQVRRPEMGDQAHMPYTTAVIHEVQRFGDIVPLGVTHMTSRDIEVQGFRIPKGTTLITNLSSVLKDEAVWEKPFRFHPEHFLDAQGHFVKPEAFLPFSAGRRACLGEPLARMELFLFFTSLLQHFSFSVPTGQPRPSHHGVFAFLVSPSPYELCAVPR
Cytochrome P450 2C9 (Homo sapiens), sequence (P11712 whole entry, looked up): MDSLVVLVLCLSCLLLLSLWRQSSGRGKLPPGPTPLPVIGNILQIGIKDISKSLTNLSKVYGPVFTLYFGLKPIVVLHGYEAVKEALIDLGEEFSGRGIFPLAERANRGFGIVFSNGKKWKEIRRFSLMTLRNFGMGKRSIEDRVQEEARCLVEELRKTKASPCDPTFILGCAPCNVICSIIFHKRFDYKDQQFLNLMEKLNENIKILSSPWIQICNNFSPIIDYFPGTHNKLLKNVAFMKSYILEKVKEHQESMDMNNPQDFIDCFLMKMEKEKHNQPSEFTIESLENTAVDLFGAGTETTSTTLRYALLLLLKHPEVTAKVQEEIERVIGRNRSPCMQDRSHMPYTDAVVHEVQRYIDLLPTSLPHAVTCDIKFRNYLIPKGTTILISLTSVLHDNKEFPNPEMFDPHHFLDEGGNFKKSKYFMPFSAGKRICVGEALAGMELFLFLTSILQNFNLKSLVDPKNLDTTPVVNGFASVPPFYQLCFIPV

For `CC(C(=O)O)c1cccc(Oc2ccccc2)c1` (stereo unspecified), the compound was classed as inactive in [1] and in experiment [2]. Besides, the Potency entry in experiment [3], in experiment [5], in experiment [6], in experiment [7] and in experiment [8] was “inactive” in each case. Also, the max activation in [4] is -0.273%.
As to `CC(C)CCCO`, the call in [1] was inactive. The Potency entry in experiment [3], in [5], in experiment [6], in experiment [9], in experiment [7] and in experiment [10] was “inactive” in each case. Moreover, the Potency result in experiment [8] is “inactive”.
With `c1ccc(Cc2ccccc2)cc1`, the compound was classed as inactive in [1]. In addition, the Potency entry in experiment [11], in experiment [3], in experiment [12], in [5], in experiment [10] and in experiment [8] was “inactive” each time. The Potency in [7] is 35.6 µM (active).
Take `CO[C@@]1(NC(=O)C(C(=O)O)c2ccc(O)cc2)C(=O)N2C(C(=O)O)=C(CSc3nnnn3C)CO[C@@H]21` (stereo partly specified): the Potency entry in experiment [11], in [3], in experiment [12], in experiment [13], in [14] and in [5] was “inactive” in each case. The Potency result in experiment [6], in experiment [9], in experiment [7] and in [8] was “inactive” throughout. Moreover, the call in experiment [2] was inactive. Moreover, in experiment [4], the max activation was -4.79%.
Turning to `CCCCc1ccc2c(n1)[C@@H](c1ccc(OC)cc1C[C@H](C)C(=O)O)[C@H](C(=O)O)[C@H]2c1ccc2c(c1)OCO2`, the compound was called inactive in experiment [1]. Moreover, the Potency entry in experiment [11], in experiment [3], in experiment [12], in experiment [6], in experiment [7] and in experiment [10] was “inactive” in each case. The Potency entry in [8] was “inactive”. The figures for the Potency in experiment [5] and in experiment [9] were 71 µM (active) and 35.6 µM (active), respectively.
`CCOC(=O)COC(=O)c1ccccc1C(=O)OCC`: the call in [1] and in [2] was inactive. In addition, the Potency result in [3], in experiment [12], in experiment [5] and in experiment [8] was “inactive” each time. Besides, the Potency was 20 µM (active) in [6], 31.7 µM (active) in experiment [9] and 7.96 µM (active) in experiment [7].
As to `CC(C)(C)c1ccc(-c2ccc(C(C)(C)C)cc2)cc1`, in experiment [1], the outcome was inactive. For the same compound, the Potency result in [11], in experiment [3], in [12], in experiment [5], in experiment [6] and in experiment [9] was “inactive” each time. For the same compound, the Potency entry in experiment [10] and in [8] was “inactive” in each case.
As to `CC[N+](C)(CC)CCOC(=O)C1c2ccccc2Oc2ccccc21`, the call in experiment [1] was inactive. For the same compound, the Potency entry in [11], in experiment [3], in experiment [12], in [13], in experiment [6] and in experiment [10] was “inactive” throughout. For the same compound, the Potency entry in experiment [8] is “inactive”. The max activation in experiment [4] is 0.786%. Besides, the Potency in experiment [5] is 2.75 µM (active).
Turning to `CCCCS(=O)(=O)N[C@@H](Cc1ccc(OCCCCC2CCNCC2)cc1)C(=O)O`, the compound was called inactive in [1]. Further, the Potency entry in experiment [11], in [3], in [12], in [5], in [6] and in experiment [9] was “inactive” throughout. The Potency result in experiment [7], in [10] and in experiment [8] was “inactive” throughout.
As for `CCCCOCCOC(=O)CCCCCCCCC(=O)OCCOCCCC`, the compound was classed as inactive in experiment [1]. Also, the Potency result in experiment [11], in experiment [3], in experiment [12], in experiment [5], in experiment [10] and in experiment [8] was “inactive” in each case. Further, the Potency is 31.7 µM (active) in experiment [6] and 35.6 µM (active) in experiment [9].
Take `O=C(O)c1cn(C2CC2)c2cc(N3CCNCC3)c(F)cc2c1=O`: the Potency result in experiment [11] and in experiment [3] was “inactive” throughout. Further, the call in experiment [2] was inactive. Further, the max activation in experiment [4] is -1.42%.
As for `CCCn1cc[n+](C)c1C`, the Potency entry in experiment [11], in experiment [3], in experiment [12], in experiment [5], in experiment [6] and in experiment [9] was “inactive” each time. Also, the Potency entry in experiment [10] and in experiment [8] was “inactive” throughout. The call in experiment [2] was inactive.
On to `NC(=O)N1c2ccccc2CC(=O)c2ccccc21`, for which, in experiment [2], the compound was called inactive. Also, the Potency entry in experiment [3] and in experiment [9] was “inactive” throughout. For the same compound, the max activation in experiment [4] is -3.02%. Besides, the Potency in experiment [7] is 3.23 µM (active).
